# Assay results as given in PubChem BioAssay (Tox21).
# Inconclusive results are not listed. Entries that show only a call come without a potency. Calls of active or inactive are those of the source. The call rests on the fitted dose curve.
# Target: D(2) dopamine receptor (Homo sapiens) (UniProt P14416)
# Assay: Dopamine D2 receptor (DRD2) small molecule agonists, cell-based qHTS assay (AID 1963594); further: nearly all actives have a fitted effect of over 35% in size
# Conditions: HEK293-DRD2 cAMP HTRF, agonist mode, 30 min; series mostly up to 92.4 µM
# Description: National Center for Advancing Translational Sciences [NCATS]
# Division of Preclinical Innovation [DPI]
# U.S. Environmental Protection Agency [EPA]
# National Institutes of Environmental Health Sciences [NIEHS]
# National Toxicology Program [NTP]
# U.S. Food and Drug Administration [FDA]
# DRD2 is the D2 subtype of the dopamine receptor, which is coupled to Gi subtype of G protein-coupled receptor. This G protein-coupled receptor inhibits adenylyl cyclase activity. The DRD2-HEK293 cell line stably expressing D2 dopamine receptor can be used for screening agonists and antagonists of interactions between D2 and its ligands. The Hek293-DRD2 cAMP assay is based on HTRF technology. It measures changes of cAMP accumulation in response to Gi coupled GPCR activation or inhibition.
# Tox21 Assay Protocol Summary:
# DRD2-Hek293 cells were dispensed at 600 cells/3uL/well in 1536-well white plates using a Multidrop Dispenser. After the assay plates were incubated at a 37 C/5% CO2 incubator for 24 h, 1 uL of Ro20-1724 at final concentration of 0.1 mM was transferred to the assay plate by a Flying Reagent Dispenser. Following Ro20-1724 addition, 23 nL of compound dissolved in DMSO, positive controls or DMSO only was added to the assay plates via Wako pintool station. The assay plates were incubated at room temperature for 10 min. Next, 1 uL of NKH477 at 200nM was added into the plates. After the assay plates were incubated at room temperature for an additional 30 min, 2.5 ul/well of cAMP-d2 and 2.5 ul/well of anti-cAMP-cryptate were added respectively into the assay plates using a Flying Reagent Dispenser. The plates were incubated at room temperature for 1 h. The fluorescence intensity in the plates was measured at 340 nm excitation and 665 & 620 nm emission by an Envision plate reader.
# Chain of D(2) dopamine receptor (Homo sapiens) (P14416 whole entry, looked up): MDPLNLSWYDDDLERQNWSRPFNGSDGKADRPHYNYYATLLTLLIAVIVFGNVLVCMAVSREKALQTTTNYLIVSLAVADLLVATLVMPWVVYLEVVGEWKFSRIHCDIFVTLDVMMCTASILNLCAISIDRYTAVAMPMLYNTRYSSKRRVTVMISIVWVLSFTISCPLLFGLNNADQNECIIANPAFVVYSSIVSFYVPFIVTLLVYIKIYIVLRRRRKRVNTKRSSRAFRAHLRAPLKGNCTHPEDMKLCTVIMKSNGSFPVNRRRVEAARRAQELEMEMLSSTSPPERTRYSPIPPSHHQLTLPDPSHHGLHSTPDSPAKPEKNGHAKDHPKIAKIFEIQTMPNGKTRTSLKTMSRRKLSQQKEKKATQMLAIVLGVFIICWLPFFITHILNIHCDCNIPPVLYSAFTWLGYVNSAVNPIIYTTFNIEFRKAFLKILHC
row,Compound,Potency
1,Nc1c2c(nc3ccccc13)CCCC2,inactive
2,c1ccc2n[nH]nc2c1,inactive
3,Cc1cnc(NC(=O)C2=C(O)c3ccccc3S(=O)(=O)N2C)s1,inactive
4,Clc1cc(Cl)c(Cl)cc1Cl,inactive
5,CCCCCCC(C)O (stereo not given),inactive
6,C=C(C)C(=O)OCC(C)O (stereo not given),inactive
7,CC(C)Cc1ccccc1,inactive
8,CCCCOC(=O)c1ccc(N)cc1,inactive
9,COC(=O)CCC(=O)OC,inactive
10,ClC1=C(Cl)C(Cl)(Cl)C(Cl)=C1Cl,inactive
11,C=C[Si](OCCOC)(OCCOC)OCCOC,inactive
12,CC(=O)CCC=C(C)C,inactive
13,CCCCCCCCCCCCCC(=O)O,inactive
14,O=C(OCc1ccccc1)c1ccccc1O,inactive
15,CCCCCCCCCCN,inactive
16,CCc1cccc2c3c([nH]c12)C(CC)(CC(=O)O)OCC3 (stereo not given),inactive
17,C=C(C#N)C(=O)OCC,inactive
18,OCCOCCOCCO,inactive
19,C=C(CC(=O)O)C(=O)O,inactive
20,CCCc1c(OCCCCc2nn[nH]n2)ccc(C(C)=O)c1O,inactive

row,Compound,Potency
1,c1ccc2c(c1)c1cccc3ccc4cccc2c4c31,inactive
2,c1cnc2c(c1)ccc1cccnc12,inactive
3,CC1=CC[C@H]2C[C@@H]1C2(C)C,inactive
4,CC(=O)OC[C@H]1O[C@@](COC(C)=O)(O[C@H]2O[C@H](COC(C)=O)[C@@H](OC(C)=O)[C@H](OC(C)=O)[C@H]2OC(C)=O)[C@@H](OC(C)=O)[C@@H]1OC(C)=O,inactive
5,COC(=O)C1CCC(C(=O)OC)CC1 (stereo not given),inactive
6,O=C(Oc1ccccc1)c1ccccc1O,inactive
7,Cc1ccc(C(C)C)c(O)c1,inactive
8,O=C(O)CCC(=O)O,inactive
9,CNNCc1ccc(C(=O)NC(C)C)cc1,inactive
10,COCCCN,inactive
11,Cc1[nH]c(=O)c(C#N)cc1-c1ccncc1,inactive
12,Oc1ccc(O)cc1,inactive
13,COC(=O)c1cccc(C(=O)OC)c1,inactive
14,OCCCc1ccccc1,inactive
15,Cc1cc(=O)oc2cc(O)ccc12,inactive
16,CCCCC/C=C\C/C=C\CCCCCCCC(=O)OC,inactive
17,CC[N+](CC)(CC(=O)Nc1c(C)cccc1C)Cc1ccccc1,inactive
18,CC1(C)[C@@H](O[C@H]2O[C@H](C(=O)O)[C@@H](O)[C@H](O)[C@H]2O[C@@H]2O[C@H](C(=O)O)[C@@H](O)[C@H](O)[C@H]2O)CC[C@]2(C)[C@H]3C(=O)C=C4[C@@H]5C[C@@](C)(C(=O)O)CC[C@]5(C)CC[C@@]4(C)[C@]3(C)CC[C@@H]12,inactive
19,CCCCC(=O)O,inactive
20,c1ccc2cc3c(ccc4ccccc43)cc2c1,inactive
